High-throughput results deposited in PubChem BioAssay by several laboratories.
TMEM16A inh = TMEM16A chloride channel inhibitors, primary screen, cell-based, HTS. Anoctamin-1 (Mus musculus), Q8BHY3. HEK293 TMEM16A/YFP iodide influx fluorescence, ionomycin. normalized B-score (activity score, 25-100; higher = stronger inhibition) at 10 µM. hit rate 1.2% among 310,000;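 active means ratio plate-corrected score three or more library SD toward inhibition, starting fluorescence score within five deviations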;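 further: score derived from kinetic fluorescence span divided by baseline fluorescence per well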
Target sequence (Q8BHY3 whole entry, looked up): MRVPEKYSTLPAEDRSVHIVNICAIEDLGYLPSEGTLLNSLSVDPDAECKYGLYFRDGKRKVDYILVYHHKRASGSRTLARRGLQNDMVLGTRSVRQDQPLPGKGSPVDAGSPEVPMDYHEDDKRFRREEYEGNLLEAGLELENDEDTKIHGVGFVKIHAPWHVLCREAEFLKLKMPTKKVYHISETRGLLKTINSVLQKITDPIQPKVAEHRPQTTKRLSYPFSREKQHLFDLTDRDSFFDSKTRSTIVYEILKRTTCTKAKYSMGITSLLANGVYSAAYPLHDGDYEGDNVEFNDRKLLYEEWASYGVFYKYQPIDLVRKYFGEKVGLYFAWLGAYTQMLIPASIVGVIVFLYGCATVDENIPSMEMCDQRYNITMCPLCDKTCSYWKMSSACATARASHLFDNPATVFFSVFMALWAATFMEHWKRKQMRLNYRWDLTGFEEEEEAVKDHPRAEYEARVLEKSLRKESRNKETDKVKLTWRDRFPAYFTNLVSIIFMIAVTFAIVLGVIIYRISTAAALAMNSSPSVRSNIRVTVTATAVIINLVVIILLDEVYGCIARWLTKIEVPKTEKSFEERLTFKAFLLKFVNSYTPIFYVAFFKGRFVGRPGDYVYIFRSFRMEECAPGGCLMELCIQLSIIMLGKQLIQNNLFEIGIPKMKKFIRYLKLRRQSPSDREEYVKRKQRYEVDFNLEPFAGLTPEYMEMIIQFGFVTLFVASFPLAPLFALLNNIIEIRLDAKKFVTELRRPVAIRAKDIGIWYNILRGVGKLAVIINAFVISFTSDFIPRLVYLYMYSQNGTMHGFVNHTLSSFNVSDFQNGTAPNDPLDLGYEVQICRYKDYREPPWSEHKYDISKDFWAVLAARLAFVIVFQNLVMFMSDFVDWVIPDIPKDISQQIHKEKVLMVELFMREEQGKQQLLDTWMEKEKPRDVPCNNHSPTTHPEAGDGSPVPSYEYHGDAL
PP1 counter = PP1-alpha phosphatase inhibitors, primary screen, counter-screen for PP5 inhibitor project, biochemical, fluorescence, OMFP substrate, single point; Serine/threonine-protein phosphatase PP1-alpha catalytic subunit (Homo sapiens), P62136; purified PP1alpha; inhibition, % at 6.7 µM; hit rate 0.9% among 320,000; AID 2235, 2010;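 active means inhibition above the mean inhibition of all tested compounds plus 3 SD, computed separately for each screening campaign, cut at about 15% in these data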
PP5 primary = PP5 phosphatase inhibitors, primary screen, biochemical, fluorescence; Serine/threonine-protein phosphatase 5 (Homo sapiens), P53041; purified PP5c, OMFP substrate fluorescence; inhibition, % at 6.7 µM; hit rate 0.18% among 320,000;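 active means inhibition above the campaign's mean inhibition across all tested compounds plus 3 SD, cut at about 9.5% in these data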;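 further: 0% = DMSO only and 100% = 100 µM cantharidin control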
DNA FID counter = compounds displacing fluorescent DNA intercalator, primary screen, artefact control for HCV NS3 helicase inhibitor project, biochemical, FID fluorescence; AID 1845, 2009; inhibition, % at 7.9 µM; DNA fluorescent intercalator displacement; hit rate 0.17% among 290,000; in the data active means inhibition above about 37%;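 further: 0% = vehicle and 100% = reference compound; higher means more ethidium bromide displaced from hairpin DNA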
TMEM16A act = TMEM16A chloride channel activators or potentiators, primary screen, cell-based, HTS; Anoctamin-1 (Mus musculus), Q8BHY3; HEK293 TMEM16A/YFP-H148Q/I152L, iodide quench fluorescence; active compounds read low; B-score at 10 µM; hit rate 0.3% among 340,000; AID 623877, 2012;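 active means fluorescence-ratio B-score plate-corrected deviation score at least 3 library SD below zero, with starting fluorescence score within 5 deviations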;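 further: channel opened by trigger with iodide after compound preincubation; score built on the fluorescence ratio of max minus min over baseline; more negative score means more quench and so TMEM16A activation or potentiation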
PREPL inh = PREPL enzyme inhibitors, primary screen, biochemical, fluorescence polarization; AID 2751, 2010; Prolyl endopeptidase-like (Homo sapiens), Q4J6C6; recombinant PREPL, fluorescence polarization activity-based probe; inhibition, % at 5.96 µM; hit rate 0.68% among 320,000; in the data active means inhibition above about 43%;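 further: 0% = enzyme with DMSO and 100% = wells lacking enzyme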
PP5 inh confirm = PP5 phosphatase inhibitors, confirmation, biochemical, fluorescence, human. shares compounds with PP5 primary. inhibition, % at 6.7 µM. Purified PP5, fluorogenic phosphatase substrate. hit rate 22% among 460; in the data active means inhibition above about 9.5%
PP1 counter 3x = PP1 phosphatase inhibitors, counter-screen for PP5 inhibitor project, biochemical, fluorescence, triplicate; AID 2355, 2010; inhibition, % at 6.7 µM; hit rate 4% among 460; shares compounds with PP5 primary; PP1 enzyme, fluorescent phosphatase substrate; in the data active means inhibition above about 16%
PP1 confirm = PP1 phosphatase inhibitors, confirmation, biochemical, fluorescence, OMFP substrate, triplicate; shares compounds with PP1 counter; purified PP1alpha; inhibition, % at 6.7 µM; hit rate 52% among 1,900; AID 2358, 2010;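 active means mean PP1 inhibition above a set limit taken from the earlier primary screen, cut at about 15% in these data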
PP5 inh counter = PP5 phosphatase inhibition by PP1 hits, confirmation, counter-screen for PP1 inhibitor project, biochemical, fluorescence, triplicate | shares compounds with PP1 counter | purified PP5c, OMFP fluorescence | inhibition, % at 6.7 µM | hit rate 4% among 1,900 | AID 2360, 2010;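 active means mean PP5 inhibition over triplicate wells above about 9.5% taken from the earlier PP1 screen, limit read from the data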
Starred values were filed as active, the others as inactive; i = inactive; . = no result shown. Compounds with a hit are over-represented: about 2.7% of the library has one in this group of screens.

SMILES	TMEM16A inh	PP1 counter	PP5 primary	DNA FID counter	TMEM16A act	PREPL inh	PP1 confirm	PP5 inh counter	others
COC(=O)C12OCC34C(CC5C(C)=C(O)C(=O)CC5(C)C3C(O)C1O)OC(=O)C(OC(=O)/C=C(\C)C(C)C)C24 (stereo unspecified)	.	.	.	.	i	.	.	.
CCCCn1c(NC(=O)c2ccco2)c(C(=O)OCC)c2nc3ccccc3nc21	i	5.2	9.6*	-13.9	i	6.4	.	.	PP5 inh confirm=36.6*;PP1 counter 3x=8.3
Cc1nccc2c1[nH]c1ccc(Br)cc12	i	20.9*	0.4	.	i	5.7	-0.9	-1.2
CCOc1ccccc1-n1c(O)c(C=Nc2ccc(N(CC)CC)cc2)c(=O)[nH]c1=O	i	-3.1	12.1*	-15.9	i	11.2	.	.	PP5 inh confirm=0.2;PP1 counter 3x=-0.2
Cc1cc(O)c2c(c1)C(=O)C13C(=C2O)C(=O)[C@H]2[C@@H](O)[C@@H]1[C@H]1[C@H](O)[C@@H]3C(=O)C3=C(O)c4c(O)cc(C)cc4C(=O)C312 (stereo partly specified)	i	39.9*	3.0	.	i	-7.8	33.5*	-2.4
O=C(O)C1C2CCC(O2)C1C(=O)Nc1cccc(Br)c1 (stereo unspecified)	i	69.1*	68.6*	2.0	i	5.4	9.1	18.6*
COC1=CC(=O)OC(CCc2ccc3c(c2)OCO3)C1 (stereo unspecified)	.	.	.	.	i	.	.	.
O=c1[nH]c(O)c(/C=C2\C=Nc3ccc(OCc4ccccc4)cc32)c(=O)[nH]1	i	19.4*	0.2	3.7	i	4.1	24.2*	-4.1
COC(=O)C1=C(c2ccc(-c3ccccc3)c(F)c2)C[C@@H]2CC[C@H]1N2C(=O)NCc1cccc2ccccc12	.	23.1*	3.3	.	i	-34.7	4.5	1.7
CCOC(=O)c1c(C=O)c2ccccc2n1Cc1ccccc1F	i	3.9	2.7	-15.0	i	-16.7	.	.
CN1C[C@H](CO)C=C2c3cccc4[nH]cc(c34)C[C@H]21	i	31.6*	3.5	12.9	i	42.4	-3.0	1.5
COc1ccc(Cn2c(N)c(C(=O)NCc3ccco3)c3nc4ccccc4nc32)cc1	i	6.4	11.1*	-26.4	i	12.8	.	.	PP5 inh confirm=11.3*;PP1 counter 3x=3.7
O=C(N/N=C/c1c(O)n(Cc2ccc(F)cc2)c(=O)[nH]c1=O)c1ccccc1O	i	20.6*	4.2	0.5	i	7.4	9.9	-1.9
COC(=O)C1=C(c2ccc(Cl)c(C(F)(F)F)c2)C[C@@H]2CC[C@H]1N2C(=O)N1CCC(C)CC1	.	5.9	3.2	.	i	-6.2	.	.
CC(C)C[C@H]1C(=O)N2CCCC2[C@]2(O)O[C@](NC(=O)[C@@H]3C=C4c5cccc6[nH]cc(c56)CC4N(C)C3)(C(C)C)C(=O)N12 (stereo partly specified)	i	11.4	1.9	-14.6	i	37.4	.	.
CN(C)[C@@H]1C(=O)C(C(N)=O)=C(O)[C@@]2(O)C(=O)C3=C(O)c4c(O)cccc4[C@@](C)(O)[C@H]3[C@H](O)[C@@H]12	i	44.0*	2.0	-9.1	i	20.8	19.7*	-0.8
Cc1ccc(/C=C2/Sc3ccc(C(=O)N4CCC5(CC4)OCCO5)cc3NC2=O)cc1	i	0.9	-1.0	-41.9	i	14.3	.	.
CC1CN(C(=O)CCC(=O)N2CCC3(CC2)OCCO3)c2cc(Cl)ccc2O1 (stereo unspecified)	i	0.1	0.9	-32.6	i	12.0	.	.
CC(C)C(=O)c1cn(Cc2ccccc2C#N)c2ccccc12	i	2.3	1.1	-16.8	i	-19.1	.	.
CCCCn1c(O)c(C(C)=NCc2ccco2)c(=O)[nH]c1=O	i	-0.3	0.8	-25.6	i	-0.3	.	.
COC(=O)C1=C(c2cccc(OCc3ccccc3)c2)C[C@@H]2CC[C@H]1N2C(=O)NCc1ccc(N(C)C)cc1	.	9.5	4.0	.	i	38.1	.	.
CN1C(=O)C(=Cc2ccccc2OCc2ccccc2Cl)C(=O)N(C)C1=O	i	2.6	4.4	-2.3	i	20.3	.	.
Cc1ccccc1N1CCN(C2CCCN(C(=O)Cc3c(C)noc3C)C2)CC1 (stereo unspecified)	i	-1.6	3.1	-22.1	i	11.6	.	.
Clc1ccc(COC(Cn2ccnc2)c2ccc(Cl)cc2Cl)c(Cl)c1 (stereo unspecified)	i	22.8*	2.0	-0.9	i	9.6	27.2*	2.2
COc1ccc(C(=O)OC2C[C@H]3CC[C@@H](C2)N3O)cc1OC (stereo partly specified)	i	-0.9	0.9	-11.5	i	1.2	.	.
SMILES	TMEM16A inh	PP1 counter	PP5 primary	DNA FID counter	TMEM16A act	PREPL inh	PP1 confirm	PP5 inh counter	others
Cc1sc2ncnc(N3CCC(C(=O)Nc4ccc(C#N)c(Cl)c4)CC3)c2c1C	i	5.7	0.8	.	i	31.2	.	.
COC(=O)C1=C(c2cccc(OCc3ccccc3)c2)C[C@@H]2CC[C@H]1N2C(=O)NCc1ccc(C(C)(C)C)cc1	.	19.6*	6.2	.	i	10.4	1.8	-1.4
CCCCCn1c(=O)c(C(=O)Nc2ncccc2C)c(O)c2ccccc21	i	25.4*	2.0	-23.7	i	-8.7	21.7*	-2.6
CCN(CC)c1ccc(N=Cc2c(O)n(-c3ccccc3C)c(=O)[nH]c2=O)cc1	i	1.5	2.7	-14.4	i	27.8	.	.
O=C1NC(=O)N(Cc2ccco2)C(=O)/C1=C/c1ccc(-c2cccc([N+](=O)[O-])c2)o1	i	33.4*	1.0	1.0	i	16.2	15.9*	-6.9
COC(=O)C1=C(c2ccc(-c3ccccc3)c(F)c2)C[C@@H]2CC[C@H]1N2C(=O)NCCNC(C)=O	.	-0.3	0.4	.	i	-3.3	.	.
